Test results taken from the supplement of paper PMC10981050.
Several values for one entry are separate records, joined by “and”; a condition that tells them apart may be missing. Equal entries are not always repeated. Structures can show the parent of a compound that is named as a salt.

Assays:
Assay in all cases: cell viability relative to vehicle control; higher = less cytotoxic
Details in all cases: 10 µM
K562 = tested on: K562
Procedure, shortened: (§1)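 CRISPR-edited SRSF2 P95 mutant and isogenic wild-type clones of four leukaemia lines were screened against Selleck bioactive, kinase and epigenetic probe libraries, with identity-inconsistent compounds removed. Compounds were acoustically dispensed into 384-well plates at a single 10 µM dose, with 2000 cells in 50 µL medium per well. After 48 h, supernatant was removed and CellTiter-Glo luminescence was read. Viability was expressed as percent of the on-plate DMSO vehicle control, analysed in Genedata Screener.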

MARIMO = tested on: MARIMO
Procedure, shortened: as §1

MOLM14 = tested on: MOLM14
Procedure, shortened: as §1

OCI-AML2 = tested on: OCI-AML2
Procedure, shortened: as §1

Structure (SMILES) | cell viability (K562; SRSF2 genotype: SRSF2 P95H/wt) | cell viability (K562; SRSF2 genotype: SRSF2 wt/wt) | cell viability (MARIMO; SRSF2 genotype: SRSF2 P95H/wt) | cell viability (MARIMO; SRSF2 genotype: SRSF2 wt/wt) | cell viability (MOLM14; SRSF2 genotype: SRSF2 P95H/wt) | cell viability (MOLM14; SRSF2 genotype: SRSF2 wt/wt) | cell viability (OCI-AML2; SRSF2 genotype: P95H/wt) | cell viability (OCI-AML2; SRSF2 genotype: wt/wt)
COC(=O)CCC(=O)CN [Methyl Aminolevulinate Hydrochloride] | 94.6% and 91.5% | 99% | 92.2% | 94.4% | 95% | 97.2% | 93.9% | 102%
CC(C)(C)C1CCC(CC2=C(O)c3ccccc3C(=O)C2=O)CC1 (stereo unspecified) [Buparvaquone] | 76.6% and 81.5% | 77% | 84.1% | 101% | 63.2% | 42.9% | 80.4% | 75.3%
Cc1ccccc1CN1C2=NCCN2C(=O)C2=C1CCN(Cc1ccccc1)C2 [TIC10 analogue] | 98.2% and 97.9% | 95.9% | 104% | 104% | 103% | 103% | 88% | 101%
O=C(CSc1nc2c(c(=O)n1-c1ccccc1)SCC2)Nc1ccc(-c2ccccc2)cn1 | 88.8% and 93.3% | 92.7% | 100% | 98.2% | 100% | 96.8% | 93.1% | 103%
CN(C)CCN1C(=O)c2cccc3cc(N)cc(c23)C1=O [Amonafide] | 33.8% and 37.6% | 32.1% | 7.66% | 10.7% | 0.3% | 0.27% | 0.94% | 2.97%
CC(C)(Sc1ccncc1-c1ccc(C#N)c2ccccc12)C(=O)O [Verinurad (RDEA3170)] | 102% and 101% | 102% | 105% | 104% | 95.8% | 102% | 109% | 105%
CCCCCCNC(=O)n1cc(F)c(=O)[nH]c1=O [Carmofur] | 96% and 94.6% | 82% | 74.1% | 81% | 42.2% | 27.3% | 57.9% | 58.3%
C=C1C2CCC3C2C(C)(C)CCCC13C (single isomer, unassigned; (+)) [(+)-Longifolene] | 105% and 104% | 110% | 96.6% | 107% | 103% | 106% | 103% | 115%
COc1c(C)cnc(Cn2cnc3c(Cl)nc(N)nc32)c1C | 21.6% and 31% | 29.2% | 32.7% | 25.9% | 2.67% | 2.88% | 18.4% | 22.2%
Fc1ccc(-c2c3cccc(C(F)(F)F)c3nn2Cc2ccc(F)cc2Cl)cc1 | 95.4% and 91.2% | 90.1% | 97.2% | 114% | 94.2% | 98% | 114% | 120%
O=c1cc(-c2ccc(O)cc2)oc2cc(O)c([C@@H]3O[C@H](CO)[C@@H](O)[C@H](O)[C@H]3O)c(O)c12 [Isovitexin] | 98.2% and 98.6% | 98.3% | 92.1% | 93.6% | 95.1% | 95.9% | 99.7% | 103%
C#Cc1cccc(Nc2ncnc3cc(OCCOC)c(OCCOC)cc23)c1 [Erlotinib(OSI-744)] | 83.5% and 94.5% | 84.8% | 75.9% | 84.8% | 79% | 84.6% | 77.9% | 84.4%
O=S1(=O)CCN(CN2CCS(=O)(=O)NC2)CN1 [Taurolidine] | 98.7% and 105% | 108% | 104% | 111% | 103% | 105% | 123% | 97.5%
COc1cc(OCc2cccc(-c3ccccc3)c2C)cc(OC)c1CN1CCCC[C@H]1C(=O)O [PD-1/PD-L1 inhibitor 1] | 87.3% and 92.7% | 100% | 83.7% | 85.2% | 89.8% | 95.3% | 68.2% | 73.2%
NC(=O)c1cccc(N)c1 [INO-1001 (3-Aminobenzamide)] | 96.6% and 95.7% | 94.7% | 99.5% | 97.8% | 100% | 96.6% | 94.7% | 98.8%
Cc1cc(N2CCOCC2)ccc1Nc1nc(NC2CCCCC2)c2[nH]cnc2n1 | 86.8% and 92.1% | 94.6% | 53% | 53.9% | 49.6% | 39% | 37.8% | 39.8%
Cc1cnc(Nc2ccc(OCCN3CCCC3)cc2)nc1Nc1cccc(S(=O)(=O)NC(C)(C)C)c1 | 1.46% and 2.3% | 2.29% | 6.76% | 10.9% | 0.67% | 0.58% | 0.71% | 1.39%
CCOc1nc2cccc(C(=O)OCc3oc(=O)oc3C)c2n1Cc1ccc(-c2ccccc2-c2noc(=O)[nH]2)cc1 [Azilsartan Medoxomil (TAK-491)] | 97.7% | 95.6% | 101% | 108% | 105% | 102% | 102% | 103%
CCOC(=O)Nc1ccc(NCc2ccc(F)cc2)nc1N [Flupirtine maleate] | 101% and 104% | 104% | 91.5% | 105% | 101% | 103% | 100% | 110%

Structure (SMILES) | cell viability (K562; SRSF2 genotype: SRSF2 P95H/wt) | cell viability (K562; SRSF2 genotype: SRSF2 wt/wt) | cell viability (MARIMO; SRSF2 genotype: SRSF2 P95H/wt) | cell viability (MARIMO; SRSF2 genotype: SRSF2 wt/wt) | cell viability (MOLM14; SRSF2 genotype: SRSF2 P95H/wt) | cell viability (MOLM14; SRSF2 genotype: SRSF2 wt/wt) | cell viability (OCI-AML2; SRSF2 genotype: P95H/wt) | cell viability (OCI-AML2; SRSF2 genotype: wt/wt)
C=CCc1cc(OC)c(O)c(C(=O)NCCO)c1 [Alibendol] | 100% and 103% | 103% | 98.2% | 104% | 98.2% | 102% | 100% | 112%
C=CC[S+]([O-])C[C@H](N)C(=O)O (stereo partly specified) [Alliin] | 105% | 107% | 104% | 96.5% | 114% | 107% | 102% | 98.2%
Cc1cc(C(=O)Nc2nc3cccc(Cl)c3n2[C@@H]2CCCCN(C(=O)/C=C/CN(C)C)C2)ccn1 [Nazartinib (EGF816, NVS-816)] | 74.5% and 75.6% | 69.3% | 27.6% | 35.6% | 53% | 48.9% | 44.4% | 56.7%
Cn1c(O)c(C2=c3ccccc3=NC2=O)c2ccccc21 [Meisoindigo] | 22.4% and 19.2% | 43.4% | 0.73% | 0.66% | 0.36% | 0.48% | 0.36% | 0.46%
CC(N)C12CC3CC(CC(C3)C1)C2 (stereo unspecified) [Rimantadine (Flumadine)] | 101% and 98.2% | 108% | 98.9% | 104% | 99.8% | 102% | 89.8% | 96.6%
Cc1ccc(NC(=O)c2ccc(CN3CC[C@H](N(C)C)C3)c(C(F)(F)F)c2)cc1Nc1nccc(-c2cncnc2)n1 [Bafetinib (INNO-406)] | 1.12% and 1.27% | 4.57% | 54.6% | 43.2% | 49.9% | 49% | 23.6% | 30.4%
O=C(NCC1(c2nc(-c3ccccc3)cs2)CCOCC1)c1cccc(-c2noc(C(F)(F)F)n2)c1 | 82.1% and 90.7% | 86.5% | 86.5% | 85.5% | 87.9% | 97.8% | 75.7% | 79.3%
COc1ccc(/C=C/C(=O)Nc2ccccc2C(=O)O)cc1OC | 98.1% and 98% | 98.1% | 108% | 102% | 98.9% | 100% | 113% | 102%
CO[C@H]1C[C@@H]2CC[C@@H](C)[C@@](O)(O2)C(=O)C(=O)N2CCCC[C@H]2C(=O)O[C@H]([C@H](C)C[C@@H]2CC[C@@H](OP(C)(C)=O)[C@H](OC)C2)CC(=O)[C@H](C)/C=C(\C)[C@@H](O)[C@@H](OC)C(=O)[C@H](C)C[C@H](C)/C=C/C=C/C=C/1C [Deforolimus (MK-8669)] | 71.2% and 68.8% | 70.8% | 75% | 75% | 54.2% | 60.8% | 67.5% | 64%
Cc1cc(O)c2c(c1)C(=O)c1cc(O)cc(O)c1C2=O [Emodin] | 85.5% and 86.8% | 90.4% | 90.9% | 100% | 109% | 107% | 89.1% | 83.7%
CC(=O)OCC(=O)[C@@]1(O)[C@H](C)C[C@H]2[C@@H]3CCC4=CC(=O)C=C[C@]4(C)[C@@]3(F)[C@@H](O)C[C@@]21C [Dexamethasone acetate] | 105% and 106% | 106% | 105% | 104% | 103% | 95.5% | 106% | 109%
OCCOCCN1CCN(C2=Nc3ccccc3Sc3ccccc32)CC1 [Quetiapine fumarate (Seroquel)] | 91.1% and 95.4% | 96.3% | 85.8% | 95.8% | 90% | 94.9% | 74.6% | 87%
Cc1cc(NS(=O)(=O)c2ccc(N)cc2)no1 [Sulfamethoxazole] | 94.6% and 85.2% | 92.6% | 89.7% | 95.6% | 99.8% | 91.1% | 85.2% | 95.5%
Cc1nn(C)c2c1C(c1ccc(C(F)(F)F)cc1)C(C#N)=C(N)O2 (stereo unspecified) | 101% and 106% | 111% | 99.5% | 95% | 103% | 102% | 112% | 121%
C=C(CCC=C(C)C)[C@H]1CC[C@]2(C)[C@@H]1[C@H](O)C[C@@H]1[C@@]3(C)CC[C@H](O[C@@H]4O[C@H](CO)[C@@H](O)[C@H](O)[C@H]4O[C@@H]4O[C@H](CO)[C@@H](O)[C@H](O)[C@H]4O)C(C)(C)[C@@H]3CC[C@]12C [Ginsenoside Rk1] | 107% and 97.8% | 107% | 105% | 104% | 108% | 104% | 100% | 104%
CCCS(=O)(=O)Nc1ccc(F)c(C(=O)c2c[nH]c3ncc(-c4ccc(Cl)cc4)cc23)c1F [Vemurafenib (PLX4032, RG7204)] | 92.8% and 102% | 94.8% | 92.6% | 106% | 102% | 108% | 111% | 105%
C=C(C)[C@@H]1CC[C@]2(C(=O)O)CC[C@]3(C)[C@H](CC[C@@H]4[C@@]5(C)CCC(=O)C(C)(C)[C@@H]5CC[C@]43C)[C@@H]12 [Betulonic acid] | 45.2% and 68% | 61.4% | 34.2% | 20.9% | 43.6% | 32.2% | 29.6% | 17.1%
CNS(=O)(=O)C[C@H]1CC[C@H](N(C)c2[nH]cnc3nccc2-3)CC1 [Oclacitinib maleate] | 95.6% and 99.2% | 103% | 95.5% | 102% | 55.9% | 73% | 77.5% | 72.5%
